About 83,000 compounds went through this panel and 20% of them were active in at least one assay; those are over-represented in the sample as a whole.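 In brief: 96-well plates, 48 h treatment, single concentration, percent growth endpoint.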 Unmarked numbers belong to inactive results. Activity calls are given as the source filed them. The calls were made as follows: active = growth percent below 10; inactive = the rest.

For the first test, the system named is CCRF-CEM leukemia. Nature of the test: NCI-60 one-dose screen, 48 h (100 = growth as untreated, 0 = no growth, -100 = all killed). The settings on record: 10 µM unless noted.
Take `O=C(/C=C/c1ccco1)Nc1ncc(Cc2ccc(F)cc2)s1`: the growth was 21.9%.
On the same count and under the same terms, the result for `COc1nc2ccccc2cc1/C=[N+](\[O-])c1ccccc1` reads 13.1%; that for `COc1ccc(-c2ccc(-c3ccc(C(=N)N)o3)o2)cc1`, 5.45% (active); that for `C=C(C[n+]1ccccc1)[C@@H]1CC[C@]2(C(=O)OC)CC[C@]3(C)[C@H](CC[C@@H]4[C@@]5(C)CCC(=O)C(C)(C)[C@@H]5CC[C@]43C)[C@@H]12`, 82.6%.
With `COc1cccc(C(=O)Nc2cccc(NC(=O)c3ccccn3)c2)c1`, the growth was 103%.
Same read-out and setting: in the case of `N#CC1=C(N)Oc2c(ccc3cccnc23)C1c1ccccc1` (configuration not stated) it was 15.7%; in that of `COc1ccc(C2=NN(C=O)C(c3ccc(Oc4nc5c(c(=O)n(C)c(=O)n5C)n4C)c(OC)c3)C2)cc1` (configuration not stated), 80.5%; in that of `CCCS(=O)(=O)Nc1cccc(Nc2ncnc3cc(NC(=O)CCl)ccc23)c1Cl`, 3.74% (active).
On the same count and under the same terms, the result for `Cn1cc(-c2csc(-c3cn(C)c4ccc(F)cc34)n2)c2cnccc21` reads -11.6% (active); that for `C=C(C)[C@@H]1CC[C@]2(C(=O)NC(C)=O)CC[C@]3(C)[C@H](CC[C@@H]4[C@@]5(C)CCCNC(C)(C)[C@@H]5CC[C@]43C)[C@@H]12`, 1.24% (active); that for `COc1cccc(CNc2nnc(C)c(C)n2)c1O`, 101%.
Same read-out and setting: the result for `O=C(/C=C/c1ccc(Cl)cc1)c1ccc(-n2cc(CN3CCN(c4cc5c(cc4F)c(=O)c(C(=O)O)cn5C4CC4)CC3)nn2)cc1` reads 74.6%; that for `COc1cccc2cc(N(C)c3nc(C)nc4c3CCC4)ccc12`, 15.2%.
With `O=C(O)CCCN1C(=O)CSC1=S`, the growth is 99.6%.
As for `Cc1c2cnccc2c(C)c2c1c1cc(C(=O)O)ccc1n2C`, the growth is 5.53% (active).
The same measure, in the same setting: in the case of `C=C1C(=O)O[C@H]2[C@H]1CC/C(CNC(=O)/C=C/c1cc(OC)c(OC)c(OC)c1)=C\CC[C@@]1(C)O[C@@H]21` it was -10.6% (active).
Consider `Cc1nc2ccccc2c(/C=C/c2ccc(Br)cc2)c1C(=O)/C=C/c1ccccc1`, for which the growth is 6.02% (active).
Still for that read-out and setting: in the case of `CC(=O)O[C@H]1C[C@@]2(C)[C@@H](C[C@@H](O)[C@H]3[C@@]4(C)CC[C@H](N5CCCC5)[C@@H](C)[C@@H]4CC[C@@]32C)/C1=C(\CCC=C(C)C)C(=O)O` it was 42.8%.
On the same count and under the same terms, in the case of `O=C(O)c1cc2ccccc2s1` it was 100%.
Still for that read-out and setting: in the case of `CC(=O)OCCOc1cc(Cl)c(Cl)cc1Cl` it was -63.4% (active).
As for `CCN1CCN(c2nc(NNC(=O)c3ccc(OC)cc3)nc(N3CCN(C(c4ccccc4)c4ccccc4)CC3)n2)CC1`, the growth was 43.8%.
As for `Cc1cc(=O)oc2cc(Oc3nc(-c4ccccc4)cn4c(-c5ccccc5)cnc34)ccc12`, the growth was 77.6%.
Turning to `CN(Cc1ccccc1)c1nc(Cl)c(C2CC(c3ccc(Cl)cc3)=NN2c2cc(Cl)cc(Cl)c2)s1` (configuration not stated), the growth was 95.1%.
Same read-out and setting: in the case of `COC(=O)c1c(C)nc(C)c2c1C(=O)C(Br)=C(NCCCCO)C2=O` it was 71.8%; in that of `COc1cc(/C=C/c2cc(/C=C/c3ccc(O)c(OC)c3)n(C(=O)Nc3ccc(C)cc3C)n2)ccc1O`, 1.54% (active).
Turning to `Cc1cc2nc(C(Cl)Cl)nc(-c3ccccc3)n2n1`, the growth is 79.1%.
The same measure, in the same setting: the result for `CN1C(=O)N(C)C2C1NN=c1s/c(=C\c3ccccc3F)c(=O)n12` (configuration not stated) reads 11%.

Another test deals with MOLT-4 leukemia. The description is as above. Particulars: 10 µM unless noted.
Consider `O=C(O)c1nn(-c2ccc(Cl)cc2)nc1N1CCCC1`, for which the growth was 97.5%.
Same read-out and setting: in the case of `COCCNC(=O)Cc1cc(-c2ccc(Cl)cc2)n(-c2ccccc2)c1C` it was 90%; in that of `O=C(Nc1ccc(Oc2cccc(F)c2)c(Cl)c1)c1cnccn1`, 41.2%.
The same measure, in the same setting: the result for `CC(=O)[C@H]1CC[C@]2(C)[C@@H]1CC[C@@H]1[C@@]3(C)C/C(=C/c4cccnc4)C(=O)C(C)(C)[C@@H]3CC[C@]12C` reads 20.3%; that for `C=C(C)Cn1c(SCC(=O)c2cccs2)nc2sc3c(c2c1=O)CCCC3`, 41.9%.
On the same count and under the same terms, the result for `Cc1ccc(C(=O)Nc2ccc(CN3CCN(C)CC3)c(C(F)(F)F)c2)cc1C#Cc1cnc(N)c2ccccc12` reads -45.2% (active); that for `COc1cc(C2CC(c3cccc(Nc4ccncc4)c3)=Nc3c(N)ncnc3N2)cc(OC)c1OC` (configuration not stated), 85.6%.
Regarding `CO[C@]12C=C/C(=C(/C(=O)OCc3cccnc3)C(=O)CCCCCCCC[C@]3(OC)C=C/C(=C(/C(=O)OCc4cccnc4)C(=O)CCCCCCCC1)O3)O2`, the growth was -13.1% (active).
The same measure, in the same setting: in the case of `CCOC(=O)CSc1nc2sc3c(c2c(=O)n1-c1ccccc1)CCCCC3` it was 102%; in that of `CN1CCN(Cc2ccc(NC(=O)c3cncc(C#Cc4cnc(N)c5ccc(C#N)cc45)c3)cc2C(F)(F)F)CC1`, 2.26% (active).
Turning to `CCOC(=O)C1=C(c2ccccc2)N=C2SC=C(c3cccc([N+](=O)[O-])c3)N2C1c1ccc(O)cc1` (configuration not stated), the growth is 111%.
Same read-out and setting: the result for `CCn1c2ccccc2c2cc(C(O)c3cccc4ncccc34)ccc21` (configuration not stated) reads 13.5%; that for `Cc1c(Cl)cccc1NC(=O)c1sc2nc3c(cc2c1N)CCCC3`, 21.6%; that for `O=C(/C=C/c1ccco1)Nc1ncc(Cc2ccc(F)cc2)s1`, 20.9%.
On to `COc1nc2ccccc2cc1/C=[N+](\[O-])c1ccccc1`, for which the growth was 29.5%.
Same read-out and setting: the result for `COc1ccc(-c2ccc(-c3ccc(C(=N)N)o3)o2)cc1` reads 27.7%; that for `C=C(C[n+]1ccccc1)[C@@H]1CC[C@]2(C(=O)OC)CC[C@]3(C)[C@H](CC[C@@H]4[C@@]5(C)CCC(=O)C(C)(C)[C@@H]5CC[C@]43C)[C@@H]12`, 78.9%.
The same measure, in the same setting: in the case of `COc1cccc(C(=O)Nc2cccc(NC(=O)c3ccccn3)c2)c1` it was 88.6%; in that of `N#CC1=C(N)Oc2c(ccc3cccnc23)C1c1ccccc1` (configuration not stated), 39.2%; in that of `COc1ccc(C2=NN(C=O)C(c3ccc(Oc4nc5c(c(=O)n(C)c(=O)n5C)n4C)c(OC)c3)C2)cc1` (configuration not stated), 66.7%.
On the same count and under the same terms, the result for `CCCS(=O)(=O)Nc1cccc(Nc2ncnc3cc(NC(=O)CCl)ccc23)c1Cl` reads 4.33% (active); that for `Cn1cc(-c2csc(-c3cn(C)c4ccc(F)cc34)n2)c2cnccc21`, -36.1% (active).
As to `C=C(C)[C@@H]1CC[C@]2(C(=O)NC(C)=O)CC[C@]3(C)[C@H](CC[C@@H]4[C@@]5(C)CCCNC(C)(C)[C@@H]5CC[C@]43C)[C@@H]12`, the growth was -13.1% (active).
Still for that read-out and setting: in the case of `COc1cccc(CNc2nnc(C)c(C)n2)c1O` it was 109%.
As for `O=C(/C=C/c1ccc(Cl)cc1)c1ccc(-n2cc(CN3CCN(c4cc5c(cc4F)c(=O)c(C(=O)O)cn5C4CC4)CC3)nn2)cc1`, the growth was 81.7%.
Still for that read-out and setting: in the case of `COc1cccc2cc(N(C)c3nc(C)nc4c3CCC4)ccc12` it was 14.8%; in that of `O=C(O)CCCN1C(=O)CSC1=S`, 98.4%.
The same measure, in the same setting: the result for `Cc1c2cnccc2c(C)c2c1c1cc(C(=O)O)ccc1n2C` reads 1.6% (active); that for `C=C1C(=O)O[C@H]2[C@H]1CC/C(CNC(=O)/C=C/c1cc(OC)c(OC)c(OC)c1)=C\CC[C@@]1(C)O[C@@H]21`, -26.6% (active).
The same measure, in the same setting: the result for `Cc1nc2ccccc2c(/C=C/c2ccc(Br)cc2)c1C(=O)/C=C/c1ccccc1` reads 7.65% (active); that for `CC(=O)O[C@H]1C[C@@]2(C)[C@@H](C[C@@H](O)[C@H]3[C@@]4(C)CC[C@H](N5CCCC5)[C@@H](C)[C@@H]4CC[C@@]32C)/C1=C(\CCC=C(C)C)C(=O)O`, -57.9% (active).
Turning to `O=C(O)c1cc2ccccc2s1`, the growth was 100%.
Consider `CC(=O)OCCOc1cc(Cl)c(Cl)cc1Cl`, for which the growth is 107%.
On the same count and under the same terms, in the case of `CCN1CCN(c2nc(NNC(=O)c3ccc(OC)cc3)nc(N3CCN(C(c4ccccc4)c4ccccc4)CC3)n2)CC1` it was 16.3%; in that of `Cc1cc(=O)oc2cc(Oc3nc(-c4ccccc4)cn4c(-c5ccccc5)cnc34)ccc12`, 58.5%; in that of `CN(Cc1ccccc1)c1nc(Cl)c(C2CC(c3ccc(Cl)cc3)=NN2c2cc(Cl)cc(Cl)c2)s1` (configuration not stated), 110%.
The same measure, in the same setting: in the case of `COC(=O)c1c(C)nc(C)c2c1C(=O)C(Br)=C(NCCCCO)C2=O` it was 79.5%.
The same measure, in the same setting: the result for `COc1cc(/C=C/c2cc(/C=C/c3ccc(O)c(OC)c3)n(C(=O)Nc3ccc(C)cc3C)n2)ccc1O` reads -20.7% (active); that for `Cc1cc2nc(C(Cl)Cl)nc(-c3ccccc3)n2n1`, 53.1%.
Regarding `CN1C(=O)N(C)C2C1NN=c1s/c(=C\c3ccccc3F)c(=O)n12` (configuration not stated), the growth is 15.8%.

(Values after PubChem BioAssay (NCI).)
